# The list is not random: actives were taken first. Their share in the collection is about 4.2%.
# hcDAF12 agonist: activates DAF-12 receptor from parasite H. contortus; HEK293 hcDAF-12 lit1-tk-luc reporter, luminescence; 0% DMSO, 100% Δ7-dafachronic acid; activation, % at 6.8 µM; hit rate 1.4% among 370,000;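 active = activation above the mean of all tested compounds plus 3 SD, cut at about 5.5% in these data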;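 note: 100% = response to 3 µM Δ7-dafachronic acid high control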
# ssDAF12 agonist: S. stercoralis DAF-12 activation, primary screen; HEK293 ssDAF-12/GRIP1 lit1-tk-luc reporter, luminescence; % of 3 µM dafachronic acid response; activation, % at 6.8 µM; hit rate 1% among 370,000;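 active = activation above the mean over all tested compounds plus 3 SD, cut at about 0.9% in these data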;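 note: 0% = DMSO-only wells and 100% = 3 µM delta7-dafachronic acid wells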
# esBAF inh: SWI/SNF esBAF complex inhibition; mouse ES cells, Bmi1-luciferase knock-in reporter, 24 h; 100% = twice the neutral-well signal; reporter increase, % at 12.5 µM; AID 602393; hit rate 2% among 350,000; in the data active = activation above about 40%; inconclusive = no clear call, values can overlap the other calls;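 note: 0% = median of the plate's neutral control wells and 100% = double that signal; a rise in the Bmi1 reporter signal indicates esBAF inhibition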
# hgDAF12 agonist: agonists of H. glycines DAF-12 nuclear receptor. hit rate 1.8% among 370,000. HEK293 GAL4-hgDAF12 UAS-luciferase reporter, agonist luminescence; normalized to butyrate control. activation, % at 6.8 µM;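 active = activation above a cutoff set at the mean of all screened compounds plus 3 SD, cut at about 10% in these data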;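 note: 0% = DMSO wells and 100% = sodium butyrate wells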
# Wnt bcat act: activators of Wnt/beta-catenin signaling; Wnt/beta-catenin reporter cell assay, activator, plate reader; AID 743398; activation, % at 9.35 µM; hit rate 1.2% among 300,000; in the data active = activation above about 30%, passing the limit was not always enough; inconclusive = no clear call, values can overlap the other calls;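 note: 0% = neutral control wells and 100% = positive control wells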
# DAX1 inh: inhibitors of DAX1 repression of SF-1 activated StAR promoter | hit rate 1.1% among 370,000 | inhibition, % at 6.8 µM | HEK293T StAR-luciferase reporter, SF-1/DAX-1 repression relief;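 active = inhibition above the mean over all tested compounds plus 3 SD, cut at about 3.6% in these data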;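 note: 0% = DAX-1 cells with DMSO and 100% = cells lacking DAX-1 with DMSO; higher inhibition means more luminescence from relief of DAX-1 repression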
# LXR ag: activates human LXR-beta, counter-screen for hcDAF-12 agonists; 3,400 tested, under 10 active; activation, % at 6.8 µM; AID 743027; shares compounds with hcDAF12 agonist; HEK293 Gal4-LXR tk-luc reporter, luminescence, 24 h; normalized: DMSO 0%, positive control 100%;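 active = mean percent activation of the reporter above a cutoff set as the average over tested compounds plus their standard deviation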
# Target sequence (P55055 whole entry, looked up, the tested form may be a part): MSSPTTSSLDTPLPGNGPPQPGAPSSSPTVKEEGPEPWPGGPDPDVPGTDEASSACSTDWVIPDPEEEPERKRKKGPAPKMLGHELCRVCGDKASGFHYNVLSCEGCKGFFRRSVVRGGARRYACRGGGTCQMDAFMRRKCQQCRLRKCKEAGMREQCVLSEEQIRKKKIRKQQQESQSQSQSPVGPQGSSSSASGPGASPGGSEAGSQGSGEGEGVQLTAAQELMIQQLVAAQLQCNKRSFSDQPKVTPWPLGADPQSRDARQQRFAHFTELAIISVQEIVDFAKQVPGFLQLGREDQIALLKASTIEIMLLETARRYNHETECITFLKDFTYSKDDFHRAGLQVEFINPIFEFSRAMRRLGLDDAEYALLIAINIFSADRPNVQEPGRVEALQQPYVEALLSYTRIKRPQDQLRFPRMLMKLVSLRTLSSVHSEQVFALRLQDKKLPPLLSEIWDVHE
# hcDAF12 conf: confirmation of H. contortus DAF-12 agonists; shares compounds with hcDAF12 agonist; HEK293 hcDAF-12 lit1-tk-luc reporter, luminescence; % of Δ7-dafachronic acid response; activation, % at 6.8 µM; hit rate 61% among 3,400;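 active = mean activation across triplicate tests above the threshold derived from the earlier primary screen, cut at about 5.5% in these data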;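 note: 0% = DMSO only wells and 100% = 3 µM Δ7-dafachronic acid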
# hgDAF12 conf: hgDAF-12 agonism, confirmation assay. hit rate 80% among 3,300. shares compounds with hgDAF12 agonist. HEK293 GAL4-hgDAF12 luciferase reporter, agonist mode; percent of butyrate response. activation, % at 6.8 µM;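 active = mean activation over triplicate wells above the hit cutoff derived from the earlier primary screen, cut at about 11% in these data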;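 note: 0% = DMSO low control and 100% = 2 mM sodium butyrate high control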
# LXR ag 2: LXR-beta agonism as DAF-12 counter-screen. activation, % at 6.8 µM. AID 743051. shares compounds with hgDAF12 agonist. HEK293 Gal4-LXR luciferase reporter, 24 h. 3,300 tested, under 10 active;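 active = mean activation of the triplicate above a set limit carried over from the primary screen, none filed active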
# * marks the source's active call; other numbers are inactive results; ? = inconclusive; · = not tested or not shown.
SMILES,hcDAF12 agonist,ssDAF12 agonist,esBAF inh,hgDAF12 agonist,Wnt bcat act,DAX1 inh,LXR ag,hcDAF12 conf,hgDAF12 conf,LXR ag 2
O=C(NCCc1ccccc1)[C@@H]1[C@@H](CO)[C@@H]2Cn3c(cccc3=O)[C@H]1N2C(=O)C1CCCC1,·,·,0.9,·,·,·,·,·,·,·
Cc1ccc(Nc2nc(-c3ccccc3)cs2)nc1,19.1*,1.9*,-44.1,13.3*,0.8,3.7*,2.1,16.5*,22.7*,1.4
Nc1nc(Nc2ccccc2)nc2ccccc12,9.9*,1.7*,3.8,14.7*,40.6*,3.6*,1.2,5.3,16.3*,1.1
COCC(=O)N(C)C[C@@H]1Oc2ncc(-c3ccccc3OC)cc2C(=O)N([C@@H](C)CO)C[C@H]1C,·,·,0.0,·,·,·,·,·,·,·
O=C(C[C@H]1CC[C@@H](NC(=O)C2CCC2)[C@H](CO)O1)NCc1ccccc1Cl,·,·,-6.6,·,·,·,·,·,·,·
Cc1ccc(S(=O)(=O)N(C)C[C@@H]2OCCCC[C@@H](C)Oc3ccc(NS(=O)(=O)c4ccccc4)cc3C(=O)N([C@@H](C)CO)C[C@@H]2C)cc1,·,·,1.7,·,·,·,·,·,·,·
CN(C)CCCNC(=O)C[C@H]1CC[C@H]2[C@@H](COC[C@@H](O)CN2CC2CCCC2)O1,·,·,-4.2,·,·,·,·,·,·,·
COc1ccc(Cl)cc1C(=O)N/N=C/c1ccc(N2CCOCC2)cc1,-0.2,-1.1,7.0,-0.5,0.2,-0.2,·,·,·,·
COc1ccc(-c2nc(N=Nc3ccc(O)cc3)n[nH]2)cc1,-2.4,-1.1,14.5,6.0,-0.3,-0.1,·,·,·,·
Cc1ccc(NC(=O)/C=C/c2cccs2)c([N+](=O)[O-])c1,6.8*,-0.6,11.3,13.5*,29.7,0.7,1.0,6.5*,18.6*,0.9
Cc1ccc(Nc2nc(-c3cccs3)cs2)nc1,13.2*,0.7,-52.7,14.7*,-1.5,4.0*,1.6,13.8*,9.5,1.0
O=C(NCCc1ccccc1)c1ccccc1F,6.7*,-0.1,·,14.9*,?,3.8*,0.9,4.0,13.8*,0.5
Cn1c(N)c(C(=O)CCc2ccccc2)c(=O)n(C)c1=O,10.5*,0.7,·,21.3*,?,4.5*,0.9,6.8*,10.1,0.5
Cc1sc(NC(=O)c2ccco2)nc1-c1ccccc1,7.8*,0.6,·,14.4*,·,2.6,1.4,7.9*,18.0*,0.8
O=C(Nc1ccc(Cl)cc1)C1=Cc2ccccc2OC1,9.6*,1.3*,4.0,17.6*,-2.7,3.2,1.4,8.0*,21.8*,1.5
c1ccc(CCc2cc3ccccc3[nH]2)cc1,1.3,-0.7,26.9,5.7,12.6,0.2,·,·,·,·
Cc1c(C(=O)Nc2ccc(Br)cc2)cnn1C,11.2*,2.3*,·,15.0*,40.1*,1.8,0.6,6.1*,12.5*,0.5
Cc1cnc(NC(=O)C2CCC(C(C)(C)C)CC2)s1 (stereo unspecified),-1.3,-0.6,34.2,0.1,12.3,-0.3,·,·,·,·
CCNC(=S)/N=C(\N)Nc1nc(C)c2cc(C)ccc2n1,6.6*,-0.2,·,14.1*,11.5,4.3*,1.0,7.6*,12.6*,0.5
Cc1ccc(Nc2n[nH]c(C)c2[N+](=O)[O-])cc1C,10.7*,1.0*,·,19.4*,·,4.4*,1.7,6.3*,21.8*,1.1
Cc1ccccc1N=C1NC(=O)CS1,0.0,-1.4,-5.4,-0.6,·,0.3,·,·,·,·
O=C(Nc1ccccc1)c1cc2ccc3ccccc3c2s1,12.5*,2.8*,79.1*,15.2*,65.7*,1.5,1.0,9.8*,16.1*,0.7
COc1ccc2oc(C(=O)c3ccccc3)c(N)c2c1,7.4*,0.9,·,15.2*,73.9*,3.5,1.7,6.7*,20.1*,0.9
Nc1c(C(=O)NCC(O)c2ccccc2)cnn1-c1ccccc1 (stereo unspecified),6.6*,-0.2,·,18.1*,·,3.5,0.7,6.2*,14.3*,0.3
COc1ccc(C(=O)OCCc2cc3ccccc3c(=O)o2)cc1,-0.8,-1.2,19.0,1.7,-2.0,0.1,·,·,·,·
SMILES,hcDAF12 agonist,ssDAF12 agonist,esBAF inh,hgDAF12 agonist,Wnt bcat act,DAX1 inh,LXR ag,hcDAF12 conf,hgDAF12 conf,LXR ag 2
Nc1nc(Nc2ccc(Cl)cc2)nc2ccccc12,14.2*,2.5*,-54.9,13.8*,·,2.1,1.8,12.3*,21.6*,1.4
O=C(CNC(=O)c1ccccc1F)c1ccccc1,7.0*,1.1*,-14.3,16.6*,38.0*,1.6,1.3,5.4,13.9*,0.6
COc1ccc(NC(=O)c2oc3ccccc3c2NC(=O)C2CC2)cc1OC,-2.5,-0.6,12.9,0.7,1.0,-2.9,·,·,·,·
Cc1ccc(S(=O)(=O)Nc2ccc3c(c2)C(=O)N([C@H](C)CO)C[C@@H](C)[C@@H](CN(C)C(=O)NC2CCCCC2)OCCCC[C@H](C)O3)cc1,·,·,13.9,·,·,·,·,·,·,·
C[C@H]1CCCCO[C@H](CN(C)C(=O)Nc2ccc3c(c2)OCO3)[C@@H](C)CN([C@@H](C)CO)C(=O)c2cc(NS(=O)(=O)c3ccccc3)ccc2O1,·,·,-2.2,·,·,·,·,·,·,·
Cc1ccc(N/C=C/C(=O)c2ccccc2)cc1Br,16.4*,3.4*,19.1,18.6*,19.5,3.8*,2.4,16.1*,25.3*,1.2
Cc1ccc(-c2cnc3c(c2)C(=O)N([C@@H](C)CO)C[C@H](C)[C@@H](CN(C)C(=O)c2cccc(F)c2)O3)cc1,·,·,-2.8,·,·,·,·,·,·,·
CN1CCN(C(=O)C[C@H]2C[C@@H]3c4cc(NC(=O)Nc5ccc(F)cc5)ccc4O[C@@H]3[C@@H](CO)O2)CC1,·,·,3.5,·,·,·,·,·,·,·
COc1cccc(C(=O)Cn2c(=N)n(C)c3ccccc32)c1,18.0*,3.2*,-59.6,17.3*,·,3.5,2.1,17.2*,19.6*,1.1
CN(C)C=Nc1ccc2nn(-c3ccccc3)nc2c1,6.7*,1.2*,-4.8,14.7*,·,4.4*,1.7,8.2*,22.4*,0.8
COc1ccc2c(c1)CCc1c-2n[nH]c1C(=O)NCCC(C)C,6.8*,0.4,2.3,15.0*,30.6*,4.0*,1.1,3.9,16.9*,0.9
CCC(=O)N(C)C[C@@H]1Oc2ncc(-c3ccccc3OC)cc2C(=O)N([C@H](C)CO)C[C@H]1C,·,·,-2.1,·,·,·,·,·,·,·
COc1ccc(Cl)cc1Nc1nc(-c2cccnc2)cs1,-2.1,-1.0,-5.8,1.0,-1.5,-0.8,·,·,·,·
